Assay results: PubChem BioAssay (Tox21)
“And” between values parts separate entries of the source, which are not always exact repeats. Equal values may be shown once. A number with no mark means an inactive call. Results filed as inconclusive are left out. Where a call stands in place of a potency, no number is given. More than one record can exist for a structure, and the calls need not agree. The source made the active and inactive calls. Unless noted, calls come from the whole dose curve; as a rule, active = well fitted curve in the direction sought with a large enough effect in the repeat runs; inconclusive = weak or mixed curves; inactive = no such curve, though single readings can be large; an effect the other way counts as inactive or inconclusive.

What was measured:
[1] = qHTS assay to identify small molecule antagonists of the estrogen related receptor (ERR) signaling pathway from Tox21 library - cell viability counter screen (AID 1224834); note: nearly all actives have a fitted effect of over 30% in size; note: potency is the fitted concentration of half-maximal effect
How it was run: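 Viability readout (CellTiter-Fluor fluorescence, 30 min at 37 C) multiplexed with the ERR assay; cells treated 17.5 h at 37 C with compounds delivered in DMSO.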

[2] = target: Luciferin 4-monooxygenase (Photinus pyralis) (UniProt P08659); experiment: qHTS assay to identify small molecule inhibitors of firefly luciferase (AID 1224835); note: nearly all actives have a fitted effect of over 25% in size; note: potency is the fitted concentration of half-maximal effect
Sequence of Luciferin 4-monooxygenase (Photinus pyralis) (P08659 whole entry, looked up): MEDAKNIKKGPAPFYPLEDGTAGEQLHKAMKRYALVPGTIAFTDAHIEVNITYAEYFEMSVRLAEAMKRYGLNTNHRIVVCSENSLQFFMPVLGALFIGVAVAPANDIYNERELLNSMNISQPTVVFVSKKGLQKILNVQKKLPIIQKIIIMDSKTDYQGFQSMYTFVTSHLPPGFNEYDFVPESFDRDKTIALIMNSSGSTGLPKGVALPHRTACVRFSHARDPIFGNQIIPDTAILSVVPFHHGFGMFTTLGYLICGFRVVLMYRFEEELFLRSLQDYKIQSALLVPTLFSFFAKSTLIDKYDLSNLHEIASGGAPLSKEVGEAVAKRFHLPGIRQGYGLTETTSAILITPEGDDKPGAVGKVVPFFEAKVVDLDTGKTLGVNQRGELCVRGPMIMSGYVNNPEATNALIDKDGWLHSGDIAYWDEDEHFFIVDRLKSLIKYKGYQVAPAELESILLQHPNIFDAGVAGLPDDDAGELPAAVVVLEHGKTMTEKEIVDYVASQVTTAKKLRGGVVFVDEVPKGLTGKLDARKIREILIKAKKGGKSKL
How it was run: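 Quantitative HTS format; KM concentrations of both substrates. Purified P. pyralis FLuc activity quantified from luminescence images.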

[3] = target: Nuclear receptor subfamily 1 group I member 3 (Homo sapiens) (UniProt Q14994); experiment: qHTS assay to identify small molecule antagonists of the constitutive androstane receptor (CAR) signaling pathway (AID 1224838);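 note: HepG2 cells stably expressing hCAR with CYP2B6 luciferase reporter stimulated by CITCO; nearly all actives have a fitted effect of over 40% in size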; note: potency is the fitted concentration of half-maximal effect
Sequence of Nuclear receptor subfamily 1 group I member 3 (Homo sapiens) (Q14994 whole entry, looked up): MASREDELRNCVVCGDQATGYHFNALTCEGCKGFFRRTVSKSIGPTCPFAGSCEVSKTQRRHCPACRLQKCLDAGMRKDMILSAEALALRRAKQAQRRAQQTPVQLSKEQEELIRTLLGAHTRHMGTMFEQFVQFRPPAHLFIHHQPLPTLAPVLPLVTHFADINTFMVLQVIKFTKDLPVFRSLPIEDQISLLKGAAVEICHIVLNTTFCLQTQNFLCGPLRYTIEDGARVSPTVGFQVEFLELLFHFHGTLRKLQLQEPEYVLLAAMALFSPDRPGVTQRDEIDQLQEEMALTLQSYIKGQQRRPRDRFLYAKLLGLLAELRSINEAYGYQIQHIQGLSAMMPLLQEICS
How it was run: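 Quantitative HTS in double-stable HepG2-CYP2B6-hCAR cells. After 4 h plating, cells get compound (15 concentrations) and CITCO at 50 nM final, incubate 24 h at 37 C, then ONE-Glo luminescence is read.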

[4] = target: Nuclear receptor subfamily 1 group I member 3 (Homo sapiens) (UniProt Q14994); experiment: qHTS assay to identify small molecule agonists of the constitutive androstane receptor (CAR) signaling pathway (AID 1224839); note: nearly all actives have a fitted effect of over 15% in size; note: potency is the fitted concentration of half-maximal effect
How it was run: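 A 15-concentration quantitative screen uses HepG2 cells co-transfected stably with human CAR and CYP2B6-2.2kb reporter. Treatment lasts 24 h with 0.75 uM PK11195 final present; ONE-Glo luminescence is the signal.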

[5] = qHTS assay to identify small molecule agonists of the hypoxia (HIF-1) signaling pathway - cell viability counter screen (AID 1224844; calls by dose curve; note: nearly all actives have a fitted effect of over 50% in size; note: potency is the fitted concentration of half-maximal effect)
How it was run: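 Luminescent ATP content (CellTiter-Glo, 30 min, room temperature) served as the viability measure in HRE-bla ME-180 cells exposed to compounds for 17 hrs in low-serum medium (0.5% dialyzed FBS).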

[6] = qHTS assay to identify small molecule agonists of the hypoxia (HIF-1) signaling pathway (AID 1224846; active = well fitted activation curve with a large enough effect in the signal ratio in the repeat runs, not every such curve was filed as active; the % refers to the signal ratio)
How it was run: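 Measured by blue/green FRET after loading CCF4-AM: beta-lactamase expressed from a hypoxia response element in ME-180 cells. Test agents were delivered in DMSO and left 17 hrs; cells had been plated 5 hrs earlier in low-serum (0.5% dialyzed FBS) medium.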

[7] = qHTS assay to identify small molecule agonists of H2AX - cell viability counter screen (AID 1224847; calls by dose curve; note: nearly all actives have a fitted effect of over 30% in size; note: potency is the fitted concentration of half-maximal effect)
How it was run: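 We seed wild-type CHO-K1 cells overnight, treat them for 3 hr at 37C with compounds in 15-concentration series, and quantify remaining viability by CellTiter-Glo luminescence.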

[8] = qHTS assay to identify small molecule antagonists of the estrogen related receptor (ERR) signaling pathway from Tox21 library (AID 1224848); note: nearly all actives have a fitted effect of over 50% in size; note: potency is the fitted concentration of half-maximal effect
How it was run: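 Cells: ERR line, 2,000/well; 6 h preincubation 37 C/5% CO2. Cpd in DMSO via pin tool; 18 h, 37 C. ONE-Glo, 30 min RT, luminescence.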

[9] = qHTS assay to identify small molecule agonists of the estrogen related receptor (ERR) signaling pathway from Tox21 library (AID 1224849; calls by dose curve; note: nearly all actives have a fitted effect of over 15% in size); settings: ERR reporter cell line, ONE-Glo luciferase, 18 h
How it was run: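 We plated ERR reporter cells, waited 6 h, added compounds in DMSO by pin tool and incubated them 18 h at 37 C. ONE-Glo was then added and luminescence read after 30 min.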

[10] = qHTS RealTime-Glo MT Cell Viability Assay in HepG2 cells - 24 hour (AID 1224867); note: nearly all actives have a fitted effect of over 50% in size; note: potency is the fitted concentration of half-maximal effect
How it was run: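 Cell number in HepG2 cultures estimated from NanoLuc luminescence generated by metabolic reduction of a prosubstrate by living cells. The homogeneous, nonlytic format allowed repeated reads at 0, 8, 16, 24, 32 and 40 h of compound exposure.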

[11] = qHTS RealTime-Glo MT Cell Viability Assay in HEK293 cells - 32 hour (AID 1224868); note: nearly all actives have a fitted effect of over 50% in size; note: potency is the fitted concentration of half-maximal effect
How it was run: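 Homogeneous bioluminescent viability format in HEK293 cells (600 cells/well). Following 5 h at 37 C/5% CO2, 23 nL compound was pintooled; the signal was measured repeatedly during 40 h incubation.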

[12] = A CellTox Green Cytotoxicity Assay to monitor cytotoxicity in HEK293 cells - 0 hour (AID 1224869); note: nearly all actives have a fitted effect of over 50% in size
How it was run: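 Each value comes from one timepoint of a single continuous run in which HEK293 cells with CellTox Green were exposed to compound for up to 40 h at 37 C, dye fluorescence rising with cell death.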

[13] = qHTS RealTime-Glo MT Cell Viability Assay in HepG2 cells - 40 hour (AID 1224870); note: nearly all actives have a fitted effect of over 50% in size; note: potency is the fitted concentration of half-maximal effect
How it was run: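 HepG2 cells mixed with RealTime-Glo MT reagents (NanoLuc plus cell-permeant prosubstrate) were seeded at 600 cells/well, incubated 5 h at 37 C/5% CO2, then pinned with compounds in DMSO; nonlytic luminescence tracked viability during 40 h treatment.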

[14] = qHTS assay to identify small molecule agonists of the constitutive androstane receptor (CAR) signaling pathway - cell viability counter screen (AID 1224836); note: nearly all actives have a fitted effect of over 45% in size; note: potency is the fitted concentration of half-maximal effect
How it was run: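 Counter screen multiplexed with the CAR reporter readout: HepG2 cells co-transfected with hCAR and the CYP2B6-2.2kb construct receive a 15-concentration compound series and 0.75 uM PK11195 (final), then CellTiter-Fluor fluorescence is read after 23 h.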

[15] = qHTS assay to identify small molecule antagonists of the estrogen related receptor signaling pathway with the pleiotropic PPARgamma coactivator (PGC) from Tox21 10K library - cell viability counter screen (AID 1224840; active = well fitted cell-killing curve with a large enough effect in the repeat runs, not every such curve was filed as active; note: nearly all actives have a fitted effect of over 40% in size; note: potency is the fitted concentration of half-maximal effect)
How it was run: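 Compounds in DMSO, alongside positive and negative controls, were pinned onto PGC/ERR cells (2,000 per well). Exposure lasted 17.5 hours at 37 C, followed by a 30-minute CellTiter-Fluor incubation and fluorescence reading.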

[16] = qHTS assay to identify small molecule antagonists of the estrogen related receptor signaling pathway with the pleiotropic PPARgamma coactivator (PGC) from Tox21 10K library (AID 1224841; call rule not given here; note: potency is the fitted concentration of half-maximal effect)
How it was run: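 Compound exposure ran 18 hours at 37 C in PGC/ERR cells (2,000/well) that had first rested 6 hours in a 37 C/5% CO2 incubator. Luciferase activity was then detected with One-Glo after a 30-minute room-temperature step.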

[17] = qHTS assay to identify small molecule agonists of the estrogen related receptor signaling pathway with the pleiotropic PPARgamma coactivator (PGC) from Tox21 10K library (AID 1224842); note: nearly all actives have a fitted effect of over 15% in size
How it was run: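 PGC/ERR reporter cells (NTP line) were seeded 2,000 per well, rested 6 h at 37 C/5% CO2, then pin-dosed with compounds in DMSO for 18 h at 37 C; luciferase read by One-Glo luminescence after 30 min at room temperature.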

[18] = target: Thyrotropin receptor (Homo sapiens) (UniProt P16473); experiment: qHTS assay to identify small molecule agonists of the thyroid stimulating hormone receptor (TSHR) signaling pathway (AID 1224843; calls by dose curve; note: nearly all actives have a fitted effect of over 45% in size; note: potency is the fitted concentration of half-maximal effect)
Sequence of Thyrotropin receptor (Homo sapiens) (P16473 whole entry, looked up): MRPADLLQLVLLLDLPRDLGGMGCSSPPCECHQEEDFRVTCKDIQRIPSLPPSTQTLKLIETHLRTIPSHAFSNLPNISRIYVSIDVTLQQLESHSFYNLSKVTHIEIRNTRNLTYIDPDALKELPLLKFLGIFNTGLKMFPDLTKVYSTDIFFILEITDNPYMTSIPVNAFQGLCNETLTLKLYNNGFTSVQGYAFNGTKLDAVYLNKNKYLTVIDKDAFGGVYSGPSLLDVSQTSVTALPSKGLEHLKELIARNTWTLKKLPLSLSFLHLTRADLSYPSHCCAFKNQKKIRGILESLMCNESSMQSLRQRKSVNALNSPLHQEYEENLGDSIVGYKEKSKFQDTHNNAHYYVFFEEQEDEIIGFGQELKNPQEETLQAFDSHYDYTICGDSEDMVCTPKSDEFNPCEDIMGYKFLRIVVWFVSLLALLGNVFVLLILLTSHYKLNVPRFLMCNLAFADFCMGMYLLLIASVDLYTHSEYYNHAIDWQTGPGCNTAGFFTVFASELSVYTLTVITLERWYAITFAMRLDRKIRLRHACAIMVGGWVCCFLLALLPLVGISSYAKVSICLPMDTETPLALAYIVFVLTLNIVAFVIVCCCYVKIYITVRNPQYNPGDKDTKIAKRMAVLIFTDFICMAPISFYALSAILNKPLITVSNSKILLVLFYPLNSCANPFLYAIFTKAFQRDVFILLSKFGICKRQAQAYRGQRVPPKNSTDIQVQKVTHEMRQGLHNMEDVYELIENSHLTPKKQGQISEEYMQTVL
How it was run: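 TSHR-expressing HEK293 cells (800 per well) were exposed to compounds for 30 min at room temperature. cAMP was then detected by HTRF competition with cAMP-d2 and anti-cAMP cryptate, read after 1 h at room temperature. Fifteen concentrations, triplicate.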

[19] = qHTS assay to identify small molecule agonists of H2AX (AID 1224845; active = well fitted activation curve with a large enough effect in the signal ratio in the repeat runs, not every such curve was filed as active; the % refers to the signal ratio)
How it was run: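 Wild-type CHO-K1 cells plated overnight, then exposed 3 hr at 37C to compounds at 15 concentrations (0.76% DMSO). Lysed, then HTRF anti-pH2AX(S139)-cryptate/anti-H2AX-d2 detection after 24 hr at room temperature; emissions 665 and 620 nm.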

[20] = qHTS assay to identify small molecule antagonists of the constitutive androstane receptor (CAR) signaling pathway - cell viability counter screen (AID 1224837); note: nearly all actives have a fitted effect of over 45% in size; note: potency is the fitted concentration of half-maximal effect
How it was run: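 Fluorescence from CellTiter-Fluor served as the viability signal. Human hepatoma HepG2 cells stably bearing hCAR and CYP2B6-2.2kb received compound plus CITCO (50 nM final) for 23 hr.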

## Nc1ccc(NCCO)c([N+](=O)[O-])c1
[1]
  Potency: 48.6 µM (active)
[2]
  Potency: 35.6 µM (active)
[3]
  Potency: inactive
[4]
  Potency: inactive
[5]
  Potency: inactive
[6]
  Potency: inactive
[7]
  Potency: 80 µM (active)
[8]
  Potency: inactive
[9]; at 92.4 µM (top of the series)
  activity change, positive = activation: -17.2%
[10]
  Potency: inactive
[11]
  Potency: inactive
[12]
  Potency: inactive
[13]
  Potency: inactive

## Cc1nc(-c2ccc(Cl)cc2)oc1COC(C)(C)C(=O)O
[1]
  Potency: inactive
[2]
  Potency: inactive
[14]
  Potency: inactive
[3]
  Potency: inactive
[4]
  Potency: inactive
[15]
  Potency: inactive
[16]
  Potency: inactive
[17]
  Potency: inactive
[18]
  Potency: inactive
[5]
  Potency: inactive
[19]
  Potency: inactive
[6]
  Potency: inactive
[7]
  Potency: inactive
[8]
  Potency: inactive
[9]; at 42.5 µM (top of the series)
  activity change, positive = activation: 0.637%
[10]
  Potency: inactive
[11]
  Potency: inactive
[12]
  Potency: inactive
[13]
  Potency: inactive

## Cc1c2ccccc2c(C)c2c1ccc1ccccc12
[1]
  Potency: 27 µM (active) and 54.5 µM (active)
[2]
  Potency: 19.8 µM (active) and 31.7 µM (active)
[20]
  Potency: 54.5 µM (active)
[3]
  Potency: inactive
[4]
  Potency: 5.39 µM (active) and 9.69 µM (active)
[15]
  Potency: 53.9 µM (active) and 27.3 µM (active)
[16]
  Potency: 34.4 µM (active)
[18]
  Potency: 27 µM (active) and 24.3 µM (active)
[5]
  Potency: inactive
[19]
  Potency: inactive
[7]
  Potency: inactive
[8]
  Potency: 30.3 µM (active) and 61.1 µM (active)
[9]; at 92.4 µM (top of the series)
  activity change, positive = activation: -83.3% and -76.1%
[10]
  Potency: inactive
[11]
  Potency: 43.2 µM (active) and 24.5 µM (active)
[12]
  Potency: inactive
[13]
  Potency: inactive

## CN1CCN(Cc2cc(-c3ccc4[nH]c(=O)oc4c3)co2)[C@@H](c2ccc(F)cc2)C1
[1]
  Potency: 23.4 µM (active)
[2]
  Potency: inactive
[3]
  Potency: inactive
[4]
  Potency: inactive
[18]
  Potency: 13.2 µM (active)
[19]
  Potency: inactive
[6]
  Potency: inactive
[12]
  Potency: inactive

## CC(C)(C)c1ccc(C(O)CCCN2CCC(C(O)(c3ccccc3)c3ccccc3)CC2)cc1 (configuration not stated)
[1]
  Potency: 11.9 µM (active)
[2]
  Potency: inactive
[14]
  Potency: 23.7 µM (active)
[3]
  Potency: 26.6 µM (active)
[4]
  Potency: inactive
[5]
  Potency: 21.3 µM (active)
[7]
  Potency: 34.8 µM (active)
[10]
  Potency: 6.01 µM (active)
[11]
  Potency: 4.77 µM (active)
[12]
  Potency: inactive
[13]
  Potency: 4.77 µM (active)

## C[Si](Cl)(c1ccccc1)c1ccccc1
[1]
  Potency: inactive
[2]
  Potency: inactive
[14]
  Potency: inactive
[3]
  Potency: inactive
[15]
  Potency: inactive
[17]
  Potency: inactive
[18]
  Potency: inactive
[5]
  Potency: inactive
[19]
  Potency: inactive
[6]
  Potency: inactive
[9]; at 92.4 µM (top of the series)
  activity change, positive = activation: -19%
[10]
  Potency: inactive
[12]
  Potency: inactive

## Cc1cc(=O)oc2cc(O)cc(O)c12
[1]
  Potency: inactive
[2]
  Potency: inactive
[20]
  Potency: inactive
[3]
  Potency: inactive
[15]
  Potency: inactive
[17]
  Potency: inactive
[18]
  Potency: inactive
[9]; at 92.4 µM (top of the series)
  activity change, positive = activation: -20.6%
[10]
  Potency: inactive
[11]
  Potency: inactive
[12]
  Potency: inactive
